Data as given in publication PMC5540273 (PLoS ONE, 2017).

system: CAMK2G; conditions: concentration: 1 μM, replicates: in singlicate; n = 1
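Further: KINOMEscan kinase panel screen.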

Row | Compound | %Inh
1 | COc1cc2ncn(-c3cc(OCc4ccncc4Br)c(C(N)=O)s3)c2cc1OC [GW854278] | 11%
2 | Cc1cc(Nc2nc(-c3cccc(C)n3)nc3ccccc23)ccn1 [GW872411] | 0%
3 | Cc1nnc(-c2ccc(C)c(-c3ccc(C(=O)O)cc3)c2)o1 [GW608005] | 3%
4 | COc1cc(Nc2ccnc3ccc(C(F)(F)F)cc23)cc(OC)c1OC [GW577382] | 12%
5 | FC(F)(F)c1ccc(-c2ncn(CCCN3CCOCC3)c2-c2ccncc2)cc1 [SB-217780] | 21%
6 | Cl.c1ccc(Cn2cnc3cc(Nc4ncnc5ccccc45)ccc32)cc1 [GW272142] | 32%
7 | Cc1ccc(-c2ccc3c(ccc4sc5c(c43)NC[C@@H](C)N=C5N(C)C)n2)cn1 | 0%
8 | Cl.NS(=O)(=O)c1cccc(Nc2cc(-c3ccc(F)cc3)n[nH]2)c1 [GW824645] | 0%
9 | CCc1ccc(-c2ccc3c(c2)-c2nn(C)cc2S(=O)(=O)N3C)cc1 | 4%
10 | O=C(Nc1ccc2c(c1)OCO2)NC1CCN(c2ccnc(NCc3ccc(F)cc3)n2)CC1 [GSK1379859] | 22%
11 | Cc1nc(N(C)[C@H]2CN(C(=O)CC#N)CC[C@H]2C)c2cc[nH]c2n1 | 12%
12 | CCCC(=O)Nc1n[nH]c2ncc(-c3cccc4ccccc34)cc12 [SB-642057] | 28%
13 | COC(=O)c1c(-c2ccccc2)c2cc(C)ccc2c(=O)n1Cc1ccccc1 | 0%
14 | Cc1ccc(Oc2ccc(Nc3ncnc4cc[nH]c34)cc2C)cn1 | 15%
15 | COc1cc2ncn(-c3cc(OCCCc4ccccc4)c(C(N)=O)s3)c2cc1OC [GSK205189] | 29%
16 | O=C1NC(=O)C(c2ccccc2)=C1Nc1cccc(O)c1 [SB-390534] | 13%
17 | CN1C(=O)C(Nc2ccccc2)=C(c2ccccc2)C1=O [SB-300079] | 0%
18 | COc1ccc(-n2cnc3c(N)ncnc32)cc1 [SKF-97236] | 6%

Row | Compound | %Inh
19 | COc1ccc(Nc2nccc(N3CCC(NS(=O)(=O)c4ccc(NC(C)=O)cc4)C3)n2)cc1 (stereo not drawn) [GSK1379729] | 9%
20 | Nc1ncnc2c1ncn2-c1cccc2ccccc12 [SKF-97184] | 0%
21 | Nc1nc(-c2ccccc2F)c(-c2ccnc3ccccc23)s1 [GW560459] | 10%
22 | CCc1nc(-c2cccc(C)c2)c(-c2ccncc2)s1 | 0%
23 | CCS(=O)c1ccc(-c2coc3ccc(-c4nnc(C)o4)cc23)cc1 (stereo not drawn) | 0%
24 | O=c1cc(N2CCOCC2)nc2n(Cc3ccc(F)c(Cl)c3)ccn12 [GSK2297099] | 28%
25 | COC(=O)c1c(-c2ccccc2)c2cc(Br)ccc2c(=O)n1Cc1ccc(NC(=O)CCC(=O)O)cc1 | 8%
26 | COc1cc2ncn(-c3cc(OCc4ccncc4)c(C(N)=O)s3)c2cc1OC [GSK336313] | 18%
27 | CCn1c(-c2nonc2N)nc2ccccc21 [SB-693162/GW549034] | 1%
28 | CCC(=O)c1c(-c2ccccc2)c2cc(Cl)ccc2c(=O)n1Cc1cc(S(C)(=O)=O)n(CC(N)=O)n1 | 0%
29 | O=C(Nc1n[nH]c2nc(-c3ccccc3)c(Cl)cc12)C1CC1 [SB-734909] | 0%
30 | COc1cccc(-n2cnc3c(N)ncnc32)c1 [SKF-97416] | 8%
31 | CCS(=O)(=O)c1ccc(OC)c(Nc2ncc(-c3ccc(F)cc3)o2)c1.Cl [GW591947] | 21%
32 | COc1cc(OC)cc(-c2cc3cnc(N)nc3nc2NC(=O)NC(C)(C)C)c1 | 23%
33 | COc1cc2nccc(Nc3ccc(OCc4ccc(NC(C)=O)cc4)cc3)c2cc1OC.Cl [GW440135] | 9%
34 | O=C(Nc1n[nH]c2cc(-c3ccccc3F)ccc12)C1CC1 [SB-733371] | 0%
35 | CN1C(=O)C(Nc2cc(Cl)c(O)c(Cl)c2)=C(c2ccc(Cl)cc2)C1=O [SB-404321] | 0%
36 | C[C@@H]1CC[C@H](C(=O)NC2CCCCC2)CN1c1cc(-c2ccc3c(N)n[nH]c3c2)nc(N)n1 [GSK2291363] | 38%
